{
  "source": "PubChem BioAssay",
  "key": {"[1]": {"test": "suppression of KLF5 promoter-driven luciferase – DLD-1 cells, luminescence, confirmation (AID 1834;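 active means inhibition above a set limit taken from the earlier primary screen, cut at about 63% in these data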;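 further: 0% = DMSO wells and 100% = LY294002 at 200 µM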)", "details": "DLD-1 KLF5 promoter firefly luciferase reporter, at 4 µM, stronger effect = higher value"}, "[2]": {"test": "IEC-6 intestinal cell killing – luminescence, triplicate, cytotoxicity control for KLF5 inhibitor project (AID 1905; in the data active means inhibition above about 23%;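 further: cells exposed to compounds for 48 hours before viability read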)", "details": "IEC-6 rat intestinal cells, viability luminescence; at 4 µM; stronger effect = higher value"}, "[3]": {"molecular_target": "Nuclear receptor coactivator 3 (Homo sapiens) (UniProt Q9Y6Q9)", "sequence (Q9Y6Q9 whole entry, looked up, the tested form may be a part)": "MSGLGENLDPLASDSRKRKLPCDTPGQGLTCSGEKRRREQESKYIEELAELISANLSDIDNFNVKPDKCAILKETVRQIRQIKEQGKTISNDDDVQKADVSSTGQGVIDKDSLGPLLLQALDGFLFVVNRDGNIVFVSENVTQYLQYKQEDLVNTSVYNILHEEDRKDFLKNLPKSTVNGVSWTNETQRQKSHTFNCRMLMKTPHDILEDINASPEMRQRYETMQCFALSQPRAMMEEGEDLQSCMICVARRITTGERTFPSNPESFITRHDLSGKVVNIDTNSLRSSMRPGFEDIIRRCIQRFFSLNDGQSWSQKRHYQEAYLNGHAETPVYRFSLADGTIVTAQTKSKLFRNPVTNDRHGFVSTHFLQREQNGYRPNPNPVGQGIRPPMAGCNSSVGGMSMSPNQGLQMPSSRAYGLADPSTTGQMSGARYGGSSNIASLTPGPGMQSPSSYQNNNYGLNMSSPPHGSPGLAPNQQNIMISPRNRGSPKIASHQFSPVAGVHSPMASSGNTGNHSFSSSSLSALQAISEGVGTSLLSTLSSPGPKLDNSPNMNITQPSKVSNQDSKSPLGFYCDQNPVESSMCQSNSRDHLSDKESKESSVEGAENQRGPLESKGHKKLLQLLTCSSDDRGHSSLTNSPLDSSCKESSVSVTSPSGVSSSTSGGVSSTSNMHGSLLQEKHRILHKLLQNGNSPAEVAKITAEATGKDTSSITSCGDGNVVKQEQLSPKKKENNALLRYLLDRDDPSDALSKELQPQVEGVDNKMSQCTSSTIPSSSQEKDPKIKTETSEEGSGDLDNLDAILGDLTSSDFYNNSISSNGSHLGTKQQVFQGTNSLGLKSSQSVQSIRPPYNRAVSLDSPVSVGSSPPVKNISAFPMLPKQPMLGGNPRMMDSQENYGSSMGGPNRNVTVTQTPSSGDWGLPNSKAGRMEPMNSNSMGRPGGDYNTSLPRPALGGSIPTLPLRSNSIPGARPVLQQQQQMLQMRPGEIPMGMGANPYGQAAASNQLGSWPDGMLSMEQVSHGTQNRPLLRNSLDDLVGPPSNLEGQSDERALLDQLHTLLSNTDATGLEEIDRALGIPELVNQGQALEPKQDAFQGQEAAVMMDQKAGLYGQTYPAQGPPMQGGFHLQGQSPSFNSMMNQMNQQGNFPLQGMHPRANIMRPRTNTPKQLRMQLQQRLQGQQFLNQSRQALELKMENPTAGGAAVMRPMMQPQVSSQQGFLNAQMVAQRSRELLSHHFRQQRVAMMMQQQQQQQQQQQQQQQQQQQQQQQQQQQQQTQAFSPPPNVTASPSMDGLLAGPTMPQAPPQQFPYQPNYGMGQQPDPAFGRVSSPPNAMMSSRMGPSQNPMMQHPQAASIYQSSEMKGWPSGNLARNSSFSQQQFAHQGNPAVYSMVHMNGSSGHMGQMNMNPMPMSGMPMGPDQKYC", "test": "NCOA3 GAL4-fusion reporter inhibition – cell-based, luminescence, quadruplicate, confirmation (AID 588792);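 further: 0% = DMSO treated cells and 100% = gossypol at 36 µM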", "details": "HEK293 GAL4-SRC3 luciferase reporter, at 3.6 µM, stronger effect = higher value"}, "[4]": {"system": "transactivating tegument protein VP16 (Human herpesvirus 1), Gal4-VP16 luciferase reporter", "test": "repression of VP16-driven luciferase reporter – cell-based, luminescence, high throughput, counter-screen for SRC3 inhibitor project (AID 588794; in the data active means inhibition above about 30%)", "details": "mammalian cells, at 3.6 µM, stronger effect = higher value"}, "[5]": {"molecular_target": "Nuclear receptor coactivator 1 (Homo sapiens) (UniProt Q15788)", "sequence (Q15788 whole entry, looked up, the tested form may be a part)": "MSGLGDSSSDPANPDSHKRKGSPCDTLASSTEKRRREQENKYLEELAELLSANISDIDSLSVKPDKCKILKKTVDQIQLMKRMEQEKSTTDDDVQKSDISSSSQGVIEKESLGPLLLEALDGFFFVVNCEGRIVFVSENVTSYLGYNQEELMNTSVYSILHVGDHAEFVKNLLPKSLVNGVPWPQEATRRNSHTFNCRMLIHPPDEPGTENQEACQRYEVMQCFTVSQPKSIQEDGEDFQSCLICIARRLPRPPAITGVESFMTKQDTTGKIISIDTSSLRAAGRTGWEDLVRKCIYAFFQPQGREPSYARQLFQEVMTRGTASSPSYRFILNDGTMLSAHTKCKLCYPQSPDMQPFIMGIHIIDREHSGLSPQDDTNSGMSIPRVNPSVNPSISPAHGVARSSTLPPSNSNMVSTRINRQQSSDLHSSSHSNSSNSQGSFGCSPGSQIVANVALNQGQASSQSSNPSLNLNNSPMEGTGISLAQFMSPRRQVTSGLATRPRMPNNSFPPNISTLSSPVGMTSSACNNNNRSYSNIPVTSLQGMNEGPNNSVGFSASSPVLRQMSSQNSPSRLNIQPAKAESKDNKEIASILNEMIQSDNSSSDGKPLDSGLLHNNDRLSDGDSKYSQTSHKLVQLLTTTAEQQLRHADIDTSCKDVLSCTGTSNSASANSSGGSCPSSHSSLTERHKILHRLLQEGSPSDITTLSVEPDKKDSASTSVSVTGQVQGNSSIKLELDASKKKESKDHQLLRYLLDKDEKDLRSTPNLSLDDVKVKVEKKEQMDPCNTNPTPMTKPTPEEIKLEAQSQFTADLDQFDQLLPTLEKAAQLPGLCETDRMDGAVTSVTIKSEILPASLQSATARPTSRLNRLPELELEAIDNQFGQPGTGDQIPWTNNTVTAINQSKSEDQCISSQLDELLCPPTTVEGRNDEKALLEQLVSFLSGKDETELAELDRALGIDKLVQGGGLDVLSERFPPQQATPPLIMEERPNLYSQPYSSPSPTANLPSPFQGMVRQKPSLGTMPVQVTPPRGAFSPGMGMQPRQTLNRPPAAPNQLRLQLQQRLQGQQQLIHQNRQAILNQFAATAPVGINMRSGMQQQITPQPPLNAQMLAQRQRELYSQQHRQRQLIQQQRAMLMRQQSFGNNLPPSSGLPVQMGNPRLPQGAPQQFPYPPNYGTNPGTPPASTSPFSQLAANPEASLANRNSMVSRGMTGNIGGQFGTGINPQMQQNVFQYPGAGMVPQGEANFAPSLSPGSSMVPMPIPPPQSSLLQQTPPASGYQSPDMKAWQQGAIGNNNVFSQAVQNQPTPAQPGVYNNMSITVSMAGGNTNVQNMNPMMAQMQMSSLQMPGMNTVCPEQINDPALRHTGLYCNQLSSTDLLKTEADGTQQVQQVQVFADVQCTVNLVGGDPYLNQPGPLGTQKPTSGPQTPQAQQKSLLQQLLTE", "test": "NCOA1 GAL4-fusion reporter inhibition – cell-based, luminescence, quadruplicate, confirmation (AID 588820;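 active means mean inhibition above 46.68%, the untreated control wells mean plus 3 SD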;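 further: 0% = DMSO wells and 100% = gossypol 36 µM treated wells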)", "details": "HEK293 GAL4-SRC1 luciferase reporter, at 3.6 µM, stronger effect = higher value"}, "[6]": {"test": "repression of VP16-driven luciferase reporter – cell-based, luminescence, high throughput, counter-screen for SRC1 inhibitor project (AID 588824; in the data active means inhibition above about 25%)", "details": "cell-based VP16 transactivation luciferase luminescence; at 3.6 µM; stronger effect = higher value"}, "[7]": {"molecular_target": "Photoreceptor-specific nuclear receptor (Homo sapiens) (UniProt Q9Y5X4)", "test": "retest of NR2E3-NCOR disrupting agonists – cell-based, luminescence, CHO-S two-hybrid, confirmation (AID 624378;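 active means average inhibition above a cutoff equal to the mean inhibition of all tested compounds plus one SD, cut at about 70% in these data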;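 further: 0% = DMSO in NR2E3 cells and 100% = DMSO in cells lacking NR2E3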)", "details": "CHO-S mammalian two-hybrid NR2E3-NCOR, luciferase luminescence; at 3.98 µM; stronger effect = higher value"}, "[8]": {"test": "nonselective effects on VP16 transactivation – cell-based, luminescence, CHO-S, high throughput, counter-screen for NR2E3 agonist project, confirmation (AID 624379;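 active means mean inhibition above a cutoff equal to the average over all tested compounds plus one standard deviation, cut at about 70% in these data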;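 further: 0% = DMSO with VP16-transfected cells and 100% = DMSO with cells lacking VP16; higher means less reporter light so more repression of VP16 activity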)", "details": "CHO-S GAL4-VP16 luciferase reporter, at 3.98 µM, stronger effect = higher value"}, "[9]": {"test": "StAR promoter reporter inhibitors, counter-screen for LRH-1 inverse agonist project, cell-based, luminescence, high throughput (AID 651611; in the data active means inhibition above about 28%)", "details": "StAR promoter luciferase reporter counterscreen, at 3.6 µM, stronger effect = higher value"}, "[10]": {"molecular_target": "Nuclear receptor subfamily 5 group A member 2 (Homo sapiens) (UniProt O00482)", "test": "NR5A2 activity suppression in reporter cells – cell-based, luminescence, confirmation (AID 651613; in the data active means inhibition above about 42%;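 further: HEK293T cells co-transfected with LRH-1 and StAR promoter luciferase reporter; 0% = vehicle wells and 100% = parental cells lacking receptor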)", "details": "cell-based LRH-1 luciferase reporter, inverse agonism; at 3.6 µM; stronger effect = higher value"}, "[11]": {"molecular_target": "Steroidogenic factor 1 (Homo sapiens) (UniProt Q13285)", "sequence (Q13285 whole entry, looked up)": "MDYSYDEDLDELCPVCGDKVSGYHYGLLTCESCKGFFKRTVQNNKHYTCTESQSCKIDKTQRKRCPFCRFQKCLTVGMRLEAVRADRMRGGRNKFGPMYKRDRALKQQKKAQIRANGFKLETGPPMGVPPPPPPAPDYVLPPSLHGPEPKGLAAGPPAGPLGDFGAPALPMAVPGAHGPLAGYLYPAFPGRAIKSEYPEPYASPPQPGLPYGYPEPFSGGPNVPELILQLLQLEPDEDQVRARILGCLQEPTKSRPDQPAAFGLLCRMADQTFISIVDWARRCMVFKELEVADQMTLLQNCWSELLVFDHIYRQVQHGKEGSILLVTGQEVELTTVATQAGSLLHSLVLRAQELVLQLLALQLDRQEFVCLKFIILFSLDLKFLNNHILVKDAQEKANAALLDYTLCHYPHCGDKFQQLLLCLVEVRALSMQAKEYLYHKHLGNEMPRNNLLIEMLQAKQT", "test": "inverse agonism at SF1 nuclear receptor – cell-based, luminescence, high throughput, counter-screen for LRH-1 inverse agonist project (AID 651614; in the data active means inhibition above about 44%;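 further: cells cotransfected with StAR promoter reporter and SF1 expression vector; 0% = vehicle on cells with receptor and 100% = vehicle on cells lacking receptor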)", "details": "cell-based SF1 luciferase reporter, at 3.6 µM, stronger effect = higher value"}, "[12]": {"test": "compounds suppressing VP16-driven luciferase signal – cell-based, luminescence, high throughput, counter-screen for LRH-1 inverse agonist project (AID 651615; in the data active means inhibition above about 33%)", "details": "Gal4-VP16 luciferase reporter cells, at 3.6 µM, stronger effect = higher value"}, "[13]": {"test": "VP16-driven transactivation reporter suppression – cell-based, luminescence, HEK293, counter-screen for COUP-TFII antagonist project (AID 687007; in the data active means inhibition above about 13%)", "details": "HEK293 Gal4-VP16 luciferase reporter, at 8.5 µM, stronger effect = higher value"}, "[14]": {"molecular_target": "COUP transcription factor 2 (Homo sapiens) (UniProt P24468)", "test": "retest of COUP-TFII reporter suppressors – cell-based, luciferase reporter, HEK293, triplicate, confirmation (AID 687008;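 active means mean inhibition over three repeats above a set limit taken from the earlier primary screen, cut at about 38% in these data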;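 further: 100% = cells given the luciferase reporter alone without the COUP-TF2 vector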)", "details": "HEK293 NGFI-A luciferase reporter, luminescence; at 8.5 µM; stronger effect = higher value"}, "[15]": {"molecular_target": "Induced myeloid leukemia cell differentiation protein Mcl-1 (Homo sapiens) (UniProt Q07820)", "sequence (Q07820 whole entry, looked up)": "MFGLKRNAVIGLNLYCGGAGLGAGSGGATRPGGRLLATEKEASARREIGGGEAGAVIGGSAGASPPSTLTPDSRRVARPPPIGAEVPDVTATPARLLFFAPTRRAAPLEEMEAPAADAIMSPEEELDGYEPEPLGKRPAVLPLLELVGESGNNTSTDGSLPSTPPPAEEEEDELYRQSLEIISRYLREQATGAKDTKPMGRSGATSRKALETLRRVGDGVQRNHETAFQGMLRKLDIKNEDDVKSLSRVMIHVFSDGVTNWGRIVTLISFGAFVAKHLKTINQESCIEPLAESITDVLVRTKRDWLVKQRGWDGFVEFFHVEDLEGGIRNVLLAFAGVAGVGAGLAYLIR", "test": "MCL1-BIM peptide interaction disruptors – biochemical, fluorescence polarization, triplicate, confirmation (AID 2168;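 active means inhibition above the average of all tested compounds plus 3 SD, cut at about 40% in these data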;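 further: 0% = DMSO wells and 100% = unlabeled Bim-BH3 control peptide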)", "details": "GST-MCL1 / FITC-Bim-BH3 fluorescence polarization; at 10.9 µM; stronger effect = higher value"}, "[16]": {"molecular_target": "Platelet-activating factor acetylhydrolase (Homo sapiens) (UniProt Q13093)", "sequence (Q13093 whole entry, looked up)": "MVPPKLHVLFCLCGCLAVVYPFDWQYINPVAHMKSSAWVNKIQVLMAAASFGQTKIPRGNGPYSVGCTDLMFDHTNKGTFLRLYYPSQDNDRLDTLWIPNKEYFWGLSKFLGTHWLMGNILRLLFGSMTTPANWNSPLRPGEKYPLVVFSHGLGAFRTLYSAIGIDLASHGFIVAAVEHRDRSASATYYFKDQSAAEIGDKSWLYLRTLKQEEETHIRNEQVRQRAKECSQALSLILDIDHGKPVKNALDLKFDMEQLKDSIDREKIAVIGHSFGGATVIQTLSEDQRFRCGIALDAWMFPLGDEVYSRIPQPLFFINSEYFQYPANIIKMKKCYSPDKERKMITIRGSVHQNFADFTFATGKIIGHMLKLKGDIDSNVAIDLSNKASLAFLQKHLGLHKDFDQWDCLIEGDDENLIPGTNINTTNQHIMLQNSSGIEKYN", "test": "inhibition of plasma PAF acetylhydrolase – biochemical, fluorescence polarization, human, confirmation (AID 463230;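 active means mean inhibition of the triplicate above the hit cutoff set for the earlier primary screen, cut at about 25% in these data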;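 further: 0% = enzyme with DMSO and 100% = wells lacking pPAFAH enzyme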)", "details": "recombinant pPAFAH, FP-Rh probe fluorescence polarization; at 3.39 µM; stronger effect = higher value"}, "[17]": {"molecular_target": "Glutathione S-transferase omega-1 (Homo sapiens) (UniProt P78417)", "sequence (P78417 whole entry, looked up)": "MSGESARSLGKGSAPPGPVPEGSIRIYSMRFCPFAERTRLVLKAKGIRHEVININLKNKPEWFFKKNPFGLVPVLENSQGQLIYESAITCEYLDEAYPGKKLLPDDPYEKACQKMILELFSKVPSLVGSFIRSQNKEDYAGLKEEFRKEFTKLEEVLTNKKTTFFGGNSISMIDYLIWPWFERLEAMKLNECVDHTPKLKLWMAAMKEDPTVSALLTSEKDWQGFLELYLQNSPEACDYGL", "test": "recombinant GSTO1 blockers, retest – biochemical, fluorescence polarization, triplicate, counter-screen for RBBP9 inhibitor project, confirmation (AID 2176;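 active means inhibition above the primary screen's cutoff, its mean inhibition plus 3 SD, cut at about 35% in these data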;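 further: loss of polarization as inhibitors block binding of rhodamine sulfonate ester activity probe; 0% = GSTO1 with DMSO and 100% = wells lacking GSTO1 enzyme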)", "details": "recombinant GSTO1, probe fluorescence polarization; at 5.96 µM; stronger effect = higher value"}, "[18]": {"molecular_target": "Protein-arginine deiminase type-4 (Homo sapiens) (UniProt Q9UM07)", "test": "protein arginine deiminase 4 blockade, retest – biochemical, fluorescence polarization, confirmation (AID 488796;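 active means mean inhibition across replicates above the hit cutoff set by the earlier primary screen, cut at about 15% in these data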;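 further: inhibitors block active-site labeling by the probe so polarization falls; 0% = PAD4 with probe and DMSO and 100% = probe without PAD4 enzyme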)", "details": "recombinant PAD4, RCA probe fluorescence polarization; at 6.36 µM; stronger effect = higher value"}, "[19]": {"molecular_target": "Platelet-activating factor acetylhydrolase IB subunit alpha1 (Homo sapiens) (UniProt Q15102)", "sequence (Q15102 whole entry, looked up)": "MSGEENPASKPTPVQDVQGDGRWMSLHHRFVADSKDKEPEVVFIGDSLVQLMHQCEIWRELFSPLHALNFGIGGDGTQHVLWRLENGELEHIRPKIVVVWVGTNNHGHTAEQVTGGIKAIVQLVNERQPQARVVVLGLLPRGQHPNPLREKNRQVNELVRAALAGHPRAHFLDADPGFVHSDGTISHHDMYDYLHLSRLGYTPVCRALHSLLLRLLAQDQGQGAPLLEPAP", "test": "inhibition of PAF acetylhydrolase 1B subunit 3 – biochemical, fluorescence polarization, human, confirmation (AID 493032;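 active means average inhibition over triplicate runs above the hit cutoff set in the earlier primary screen, cut at about 25% in these data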;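 further: 0% = enzyme with DMSO and 100% = wells lacking PAFAH1B3 protein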)", "details": "recombinant PAFAH1B3, FP-Rh activity-based probe, at 3.39 µM, stronger effect = higher value"}, "[20]": {"molecular_target": "(Lyso)-N-acylphosphatidylethanolamine lipase (Mus musculus) (UniProt Q8VD66)", "sequence (Q8VD66 whole entry, looked up)": "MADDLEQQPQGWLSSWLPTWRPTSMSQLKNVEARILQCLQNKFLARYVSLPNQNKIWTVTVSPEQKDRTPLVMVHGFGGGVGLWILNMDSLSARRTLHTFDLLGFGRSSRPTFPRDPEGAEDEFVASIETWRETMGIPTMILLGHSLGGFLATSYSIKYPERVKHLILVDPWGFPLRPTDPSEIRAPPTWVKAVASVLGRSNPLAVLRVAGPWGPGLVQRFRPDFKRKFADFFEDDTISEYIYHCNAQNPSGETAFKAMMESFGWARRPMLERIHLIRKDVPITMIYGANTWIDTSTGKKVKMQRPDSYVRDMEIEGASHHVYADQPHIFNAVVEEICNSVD", "test": "mouse ABHD4 hydrolase blockers, triplicate – biochemical, fluorescence polarization, confirmation (AID 720658;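 active means mean inhibition across replicates above the hit cutoff set in the primary screen, cut at about 30% in these data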;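 further: 0% = wild-type ABHD4 with DMSO and 100% = catalytically dead S159A mutant with DMSO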)", "details": "purified mABHD4, FP-Rh probe fluorescence polarization; at 8.92 µM; stronger effect = higher value"}},
  "note": "A number with no mark means an inactive call. The list shows a part of the results. Active and inactive are the calls of the source.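 How the source made its calls, unless noted: active means mean inhibition over 43.08%, the solvent-only control mean plus 3 SD; inactive means the rest.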",
  "data": [
    {"smiles": "CCCCCCCCCCCCn1ccc(=N)cc1", "values": [
      {"measurement": "inhibition", "setting": "[1]", "value": "62.6% (active)"},
      {"measurement": "inhibition", "setting": "[2]", "value": "46.8% (active)"},
      {"measurement": "inhibition", "setting": "[3]", "value": "67.6% (active)"},
      {"measurement": "inhibition", "setting": "[4]", "value": "78.8% (active)"},
      {"measurement": "inhibition", "setting": "[5]", "value": "53.8% (active)"},
      {"measurement": "inhibition", "setting": "[6]", "value": "78.9% (active)"},
      {"measurement": "inhibition", "setting": "[7]", "value": "99.7% (active)"},
      {"measurement": "inhibition", "setting": "[8]", "value": "86.7% (active)"},
      {"measurement": "inhibition", "setting": "[9]", "value": "74.4% (active)"},
      {"measurement": "inhibition", "setting": "[10]", "value": "101% (active)"},
      {"measurement": "inhibition", "setting": "[11]", "value": "92.7% (active)"},
      {"measurement": "inhibition", "setting": "[12]", "value": "89.8% (active)"},
      {"measurement": "inhibition", "setting": "[13]", "value": "14.2% (active)"},
      {"measurement": "inhibition", "setting": "[14]", "value": "76.4% (active)"}
    ]},
    {"smiles": "O=C1NC(=O)N(c2ccccc2)C(=O)/C1=C/c1ccc([N+](=O)[O-])s1", "values": [
      {"measurement": "inhibition", "setting": "[15]", "value": "66.3% (active)"},
      {"measurement": "inhibition", "setting": "[16]", "value": "44% (active)"}
    ]},
    {"smiles": "COc1ccc(N2C(=O)/C(=C/c3ccco3)C(=O)NC2=S)cc1", "values": [
      {"measurement": "inhibition", "setting": "[15]", "value": "55.3% (active)"},
      {"measurement": "inhibition", "setting": "[16]", "value": 17.3, "unit": "%"}
    ]},
    {"smiles": "CCOC(=O)c1c(N)n(Cc2ccccc2)c2nc3ccccc3nc12", "values": [
      {"measurement": "inhibition", "setting": "[17]", "value": 13.8, "unit": "%"},
      {"measurement": "inhibition", "setting": "[18]", "value": -4.66, "unit": "%"},
      {"measurement": "inhibition", "setting": "[19]", "value": 8.51, "unit": "%"}
    ]},
    {"smiles": "CCOc1cccc(=NC2CCCCC2)c2c(C)[nH]c(C)c12", "values": [
      {"measurement": "inhibition", "setting": "[3]", "value": 21.3, "unit": "%"},
      {"measurement": "inhibition", "setting": "[4]", "value": 20.1, "unit": "%"},
      {"measurement": "inhibition", "setting": "[20]", "value": 16.3, "unit": "%"}
    ]}
  ]
}
